Source: PubChem BioAssay AID1159580 (chemical genetic matrix, 2015)
Values joined by “and” are separate entries in the source; they are usually repeats but may differ in a detail not shown here. Equal values may be shown once. In all, about 5,500 compounds went through this assay and about 2,000 (36%) were called active. Inconclusive results (about 18%) are left out. Rule as the data show it: active = normalized growth mostly below about 0.91 (no sharp cut-off); inconclusive = no clear call, values can overlap the other calls; inactive = mostly above about 0.92. This is one part of the list.

Assay: chemical genetic growth profiling, strain panel (AID 1159580);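 also: tested at 20 µM; growth read once vehicle control cultures reached saturation at 30 °C; 1 = growth at the plate median or of vehicle wells; lower values mean less growth of the strain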
Conditions: growth OD

Measured: normalized growth

CC12CC3CC(C)(C1)CC(N)(C3)C2
inactive: S. cerevisiae deletion strains, locus YJR075W, strain HOC1, hits give low values 1.01 | S. cerevisiae deletion strains, locus YKL009W, strain mrt4, hits give low values 1.03 | S. cerevisiae deletion strains, locus YKL068W, hits give low values 0.999 | S. cerevisiae deletion strains, locus YKL085W, strain MDH1 (second series), hits give low values 0.996 | S. cerevisiae deletion strains, locus YKL085W, strain MDH1, hits give low values 0.996 | S. cerevisiae deletion strains, locus YKL160W, strain elf1, hits give low values 1 | S. cerevisiae deletion strains, locus YKL190W, strain CNB1, hits give low values 0.999 | S. cerevisiae deletion strains, locus YKR001C, strain vps1, hits give low values 1.02 | S. cerevisiae deletion strains, locus YKR026C, strain gcn3, hits give low values 0.982 | S. cerevisiae deletion strains, locus YKR091W, strain srl3, hits give low values 0.99 | S. cerevisiae deletion strains, locus YLL001W, strain dnm1, hits give low values 0.972 | S. cerevisiae deletion strains, locus YLL026W, hits give low values 0.995 | S. cerevisiae deletion strains, locus YLL041C, strain sdh2, hits give low values 0.997 | S. cerevisiae deletion strains, locus YLR027C, strain aat2, hits give low values 0.991 | S. cerevisiae deletion strains, locus YLR039C, strain RIC1, hits give low values 1.04 | S. cerevisiae deletion strains, locus YLR058C, strain SHM2, hits give low values 0.999 | S. cerevisiae deletion strains, locus YLR102C, strain apc9, hits give low values 0.996 | S. cerevisiae deletion strains, locus YLR113W, strain HOG1, hits give low values 0.996 | S. cerevisiae deletion strains, locus YLR221C, strain rsa3, hits give low values 1 | S. cerevisiae deletion strains, locus YLR258W, strain gsy2, hits give low values 1 | S. cerevisiae deletion strains, locus YLR262C, strain YPT6 (second series), hits give low values 1 | S. cerevisiae deletion strains, locus YLR262C, strain YPT6, hits give low values 0.979 | S. cerevisiae deletion strains, locus YLR268W, strain sec22, hits give low values 1.07 | S. cerevisiae deletion strains, locus YLR320W, strain mms22, hits give low values 1 | S. cerevisiae deletion strains, locus YLR330W, strain CHS5, hits give low values 1 | S. cerevisiae deletion strains, locus YLR342W, strain FKS1 (second series), hits give low values 1.01 | S. cerevisiae deletion strains, locus YLR342W, strain FKS1, hits give low values 0.985 | S. cerevisiae deletion strains, locus YLR357W, strain rsc2, hits give low values 0.969 | S. cerevisiae deletion strains, locus YLR370C, strain arc18, hits give low values 0.995 | S. cerevisiae deletion strains, locus YLR371W, strain rom2, hits give low values 1.01 | S. cerevisiae deletion strains, locus YLR384C, strain iki3, hits give low values 0.99 | S. cerevisiae deletion strains, locus YLR418C, strain cdc73, hits give low values 1.01 | S. cerevisiae deletion strains, locus YML016C, strain PPZ1, hits give low values 0.998 | S. cerevisiae deletion strains, locus YML032C, strain rad52, hits give low values 1.02 | S. cerevisiae deletion strains, locus YML120C, strain ndi1, hits give low values 1 | S. cerevisiae deletion strains, locus YML124C, strain tub3, hits give low values 1.01 | S. cerevisiae deletion strains, locus YMR058W, strain fet3, hits give low values 0.993 | S. cerevisiae deletion strains, locus YMR078C, strain ctf18, hits give low values 1 | S. cerevisiae deletion strains, locus YMR125W, strain sto1, hits give low values 0.975 | S. cerevisiae deletion strains, locus YMR129W, hits give low values 0.979 | S. cerevisiae deletion strains, locus YMR205C, strain PFK2, hits give low values 0.993 | S. cerevisiae deletion strains, locus YMR223W, strain ubp8, hits give low values 0.986 | S. cerevisiae deletion strains, locus YMR231W, strain pep5, hits give low values 0.982 | S. cerevisiae deletion strains, locus YMR263W, strain SAP30, hits give low values 1.01 | S. cerevisiae deletion strains, locus YMR307W, strain GAS1, hits give low values 0.964 and 0.971 | S. cerevisiae deletion strains, locus YNL067W, strain RPL9B, hits give low values 1.02 | S. cerevisiae deletion strains, locus YNL071W, strain lat1, hits give low values 0.986 | S. cerevisiae deletion strains, locus YNL128W, strain TEP1, hits give low values 1.01 | S. cerevisiae deletion strains, locus YNL153C, strain GIM3, hits give low values 1.01 | S. cerevisiae deletion strains, locus YNL175C, strain NOP13, hits give low values 0.994 | S. cerevisiae deletion strains, locus YNL183C, strain NPR1, hits give low values 0.935 | S. cerevisiae deletion strains, locus YNL197C, strain WHI3, hits give low values 1 | S. cerevisiae deletion strains, locus YNL209W, strain ssb2, hits give low values 0.992 | S. cerevisiae deletion strains, locus YNL224C, strain SQS1, hits give low values 1 | S. cerevisiae deletion strains, locus YNL233W, strain BNI4, hits give low values 1.01 | S. cerevisiae deletion strains, locus YNL248C, strain rpa49, hits give low values 0.961 | S. cerevisiae deletion strains, locus YNL250W, strain rad50, hits give low values 1.01 | S. cerevisiae deletion strains, locus YNL271C, strain bni1, hits give low values 1.01 | S. cerevisiae deletion strains, locus YNL298W, strain CLA4, hits give low values 1 | S. cerevisiae deletion strains, locus YNL307C, strain MCK1, hits give low values 1.01 | S. cerevisiae deletion strains, locus YNL322C, strain KRE1 (second series), hits give low values 0.993 | S. cerevisiae deletion strains, locus YNL322C, strain KRE1, hits give low values 0.998 and 0.989 | S. cerevisiae deletion strains, locus YNR049C, strain mso1, hits give low values 0.986 | S. cerevisiae deletion strains, locus YNR052C, strain pop2, hits give low values 1.01 | S. cerevisiae deletion strains, locus YOL006C, strain TOP1, hits give low values 1.05 | S. cerevisiae deletion strains, locus YOL012C, strain htz1 1.4 | S. cerevisiae deletion strains, locus YOL147C, strain pex11, hits give low values 1 | S. cerevisiae deletion strains, locus YOR001W, strain rrp6, hits give low values 0.985 | S. cerevisiae deletion strains, locus YOR061W, strain CKA2, hits give low values 1 | S. cerevisiae deletion strains, locus YOR069W, strain VPS5, hits give low values 1.01 | S. cerevisiae deletion strains, locus YOR070C, strain gyp1, hits give low values 0.991 | S. cerevisiae deletion strains, locus YOR080W, strain dia2, hits give low values 0.986 | S. cerevisiae deletion strains, locus YOR083W, strain WHI5 (second series), hits give low values 1.03 | S. cerevisiae deletion strains, locus YOR083W, strain WHI5, hits give low values 0.977 | S. cerevisiae deletion strains, locus YOR106W, strain vam3, hits give low values 0.993 | S. cerevisiae deletion strains, locus YOR136W, strain idh2, hits give low values 1.01 | S. cerevisiae deletion strains, locus YOR144C, strain elg1, hits give low values 1.01 | S. cerevisiae deletion strains, locus YOR184W, strain ser1, hits give low values 1.01 | S. cerevisiae deletion strains, locus YOR231W, strain MKK1, hits give low values 0.995 | S. cerevisiae deletion strains, locus YOR265W, strain rbl2, hits give low values 0.989 | S. cerevisiae deletion strains, locus YOR270C, strain vph1, hits give low values 0.921 | S. cerevisiae deletion strains, locus YOR290C, strain snf2, hits give low values 0.997 | S. cerevisiae deletion strains, locus YOR316C, strain cot1, hits give low values 1 | S. cerevisiae deletion strains, locus YPL051W, strain arl3, hits give low values 0.986 | S. cerevisiae deletion strains, locus YPL055C, strain LGE1, hits give low values 1 | S. cerevisiae deletion strains, locus YPL078C, strain atp4, hits give low values 0.986 | S. cerevisiae deletion strains, locus YPL106C, strain sse1, hits give low values 1.01 | S. cerevisiae deletion strains, locus YPL240C, strain hsp82, hits give low values 0.998 | S. cerevisiae deletion strains, locus YPL241C, strain CIN2, hits give low values 1 | S. cerevisiae deletion strains, locus YPL256C, strain CLN2, hits give low values 0.971 | S. cerevisiae deletion strains, locus YPR119W, strain clb2, hits give low values 1 | S. cerevisiae deletion strains, locus YPR141C, strain kar3, hits give low values 1.01 | S. cerevisiae deletion strains, locus YPR163C, strain tif3, hits give low values 1.01 | S. cerevisiae deletion strains, locus YPR167C, strain met16, hits give low values 1 | S. cerevisiae deletion strains, strain wtn01, hits give low values 1.02 | S. cerevisiae strains, strain wild type, hits give low values 1.01
